Data from PubChem BioAssay (EPA / NIEHS).
Records with an inconclusive call do not appear. The source made the active and inactive calls. Rule for the calls: active = hit-call score of the fitted dose curve at least 0.9, where 1 is the maximum; inconclusive = response in the unintended direction; inactive = score below 0.9.

What was measured:
[1] = TOX21_p53_BLA_p2_viability: Viability Assessment in the Tox21 HCT-116 p53 Agonism Beta-lactamase Assay, Phase 2 (AID 2283591);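 note: compound exposure lasted 16 h at 37 °C; actives lower the ATP signal meaning cytotoxicity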
How it was run: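 HCT116 p53-bla cells, 4000/well, dosed after 5 h plating (217-fold dilution of DMSO stocks) and incubated 16 h at 37C. Viability taken as cellular ATP by CellTiter-Glo luminescence after 30 min RT; signal loss marks cytotoxicity.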

[2] = target: Cellular tumor antigen p53 (Homo sapiens) (UniProt P04637); assay: TOX21_p53_BLA_p2_ratio: Tox21 HCT-116 p53 Agonism Beta-lactamase Assay, Ratio, Phase 2 (AID 2283592)
Chain of Cellular tumor antigen p53 (Homo sapiens) (P04637 whole entry, looked up): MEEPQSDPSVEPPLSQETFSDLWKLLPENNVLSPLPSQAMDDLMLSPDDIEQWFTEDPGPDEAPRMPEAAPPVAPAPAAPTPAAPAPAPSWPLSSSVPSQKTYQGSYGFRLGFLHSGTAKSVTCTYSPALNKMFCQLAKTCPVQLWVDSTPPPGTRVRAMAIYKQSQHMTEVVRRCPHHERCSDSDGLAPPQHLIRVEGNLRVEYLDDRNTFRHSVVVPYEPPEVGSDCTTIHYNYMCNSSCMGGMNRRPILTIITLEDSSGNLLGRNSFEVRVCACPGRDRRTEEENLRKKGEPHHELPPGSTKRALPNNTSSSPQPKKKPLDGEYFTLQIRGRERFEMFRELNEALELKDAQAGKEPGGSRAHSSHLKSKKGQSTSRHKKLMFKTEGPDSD
How it was run: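 Ratio endpoint: beta-lactamase cleavage of CCF4-AM, blue (460 nm) over green (530 nm). HCT116 reporter line; 16 h treatment, 37C; substrate 2 h RT.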

[3] = TOX21_p53_BLA_p3_viability: Viability Assessment in the Tox21 HCT-116 p53 Agonism Beta-lactamase Assay, Phase 3 (AID 2283593);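 note: cells exposed to compound for 16 h before reading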
How it was run: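 HCT116 cells, 4000/well, dosed 5 h after plating by pin transfer (217-fold dilution from DMSO stock) and incubated 16 h at 37C, 5% CO2. Viability read as ATP luminescence with CellTiter-Glo after 30 min at room temperature.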

[4] = target: Cellular tumor antigen p53 (Homo sapiens) (UniProt P04637); assay: TOX21_p53_BLA_p3_ratio: Tox21 HCT-116 p53 Agonism Beta-lactamase Assay, Ratio, Phase 3 (AID 2283596)
How it was run: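 Cells were seeded at 4000/well, rested 5 h at 37C, then dosed with DMSO compound solutions (217-fold dilution) for 16 h. CCF4-AM substrate was loaded for 2 h at room temperature, and the 460/530 nm emission ratio was fitted for gain of signal versus DMSO.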

[5] = TOX21_p53_BLA_p4_viability: Viability Assessment in the Tox21 HCT-116 p53 Agonism Beta-lactamase Assay, Phase 4 (AID 2283597);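 note: hits lower the luminescence signal meaning cytotoxicity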
How it was run: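 Cytotoxicity was inferred from loss of CellTiter-Glo luminescence. HCT116 cells had been dosed with compounds after 5 h plating, incubated 16 h at 37C and 5% CO2, and exposed to the CCF4-AM substrate for 2 h.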

[6] = target: Cellular tumor antigen p53 (Homo sapiens) (UniProt P04637); assay: TOX21_p53_BLA_p4_ratio: Tox21 HCT-116 p53 Agonism Beta-lactamase Assay, Ratio, Phase 4 (AID 2283601)
How it was run: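 HCT-116 p53 beta-lactamase reporter cells (4000/well) preincubated 5 h, then compound (217-fold dilution of DMSO stock) for 16 h at 37C. CCF4-AM substrate added 2 h at room temperature; 460/530 nm emission ratio fitted upward versus DMSO.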

Measured: outcome

CC(Cl)=CCCl
inactive: all assays above
